The source of these data is PubChem BioAssay (Tox21).

The target of assay [1] is Retinoic acid receptor RXR-alpha (Homo sapiens) (UniProt P19793). Nature of the assay: qHTS assay to identify small molecule agonists of the RXR signaling pathway (AID 1159527; calls by dose curve; note: nearly all actives have a fitted effect of over 35% in size). The note with it: HEK293T RXRa-UAS-bla, beta-lactamase ratio, 16 h; series mostly up to 76.8 µM. Summed up:
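Read-out: beta-lactamase FRET ratio (405 nm excitation, 460 and 530 nm emission) after 2 hr substrate loading at room temperature. Cells were RXR-alpha-UAS-bla HEK 293T treated with compounds for 16 hr in 2% charcoal-stripped FBS medium.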
On the technique in general: Quantitative high-throughput screening tests each substance at several concentrations.

A short description of assay [2]: qHTS assay to identify small molecule agonists of the RXR signaling pathway - cell viability counter screen (AID 1159529). Note: nearly all actives have a fitted effect of over 50% in size. Note: potency is the fitted concentration of half-maximal effect. The note with it: RXR-alpha-bla HEK293T viability, CellTiter-Glo, 16 h; series mostly up to 76.8 µM. Summed up: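 HEK 293T RXRa-bla cells, 2% CS-FBS; 5 h settle; cpd 16 h 37 C, 5% CO2; CellTiter-Glo 30 min RT, luminescence. Tetraoctyl ammonium bromide as positive control.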

Assay [3] in a line: qHTS assay to identify small molecule antagonists of the retinoid acid receptor (RAR) signaling pathway - cell viability counter screen (AID 1159551). Note: nearly all actives have a fitted effect of over 35% in size. The settings on record: C3RL4 cells viability, ATP luminescence (CellTiter-Glo), 6 h; series mostly up to 92.4 µM. Summed up:
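In this counter screen, the RARE-luciferase line C3RL4 was exposed for 6 h at 37 C and 5% CO2 to compounds with retinol at 1 uM final. Cellular ATP, read by luminescence, served as the viability measure.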

Assay [4] is described as follows: qHTS assay to identify small molecule agonists of the retinoic acid receptor (RAR) signaling pathway (AID 1159553). The settings on record: C3RL4 RARE luciferase reporter, agonist, 6 h; series mostly up to 73.3 µM. Summed up:
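In this cell-based screen, 1,000 C3RL4 cells per well were cultured overnight, dosed with test chemicals in DMSO for 6 hr, and assessed for RARE luciferase luminescence.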

The nature of assay [5]: qHTS assay to identify small molecule antagonists of the retinoic acid receptor (RAR) signaling pathway (AID 1159552; note: nearly all actives have a fitted effect of over 50% in size). The settings on record: C3RL4 RARE luciferase reporter, retinol-stimulated, 6 h; series mostly up to 92.4 µM. Summed up:
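Cells of the C3RL4 line were seeded, incubated overnight, then dosed with compounds in DMSO followed immediately by retinol (1 uM final). Six hours later luciferase detection reagent went in; signal was measured after 30 min at RT.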

The nature of assay [6]: qHTS assay to identify small molecule antagonists of the estrogen related receptor (ERR) signaling pathway - cell viability counter screen (AID 1224818). The settings on record: ERR reporter cell line viability counter screen; series mostly up to 46.1 µM. Summed up:
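Viability of ERR cells, CellTiter-Fluor fluorescence; 17.5 h compound exposure at 37 C, DMSO vehicle; 30 min reagent incubation at 37 C/5% CO2.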

A short description of assay [7]: qHTS assay to identify small molecule antagonists of the estrogen related receptor (ERR) signaling pathway (AID 1224819; note: nearly all actives have a fitted effect of over 50% in size). The note with it: ERR reporter cell line, luciferase inhibition; series mostly up to 46.1 µM. The method, boiled down: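 Seed ERR cells 2,000/well; rest 6 h at 37 C/5% CO2; pin compounds in DMSO; incubate 18 h at 37 C; add One-Glo; wait 30 min at room temperature; measure luminescence.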

Assay [8] in a line: qHTS assay to identify small molecule agonists of the estrogen related receptor (ERR) signaling pathway (AID 1224820). The note with it: ERR reporter cell line, luciferase agonist mode; series mostly up to 46.1 µM. Summed up: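 After 6 h plating (2,000 cells/well) and 18 h compound treatment at 37 C, ERR cells were lysed with One-Glo and luminescence read after 30 min at room temperature.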

For assay [9], the system named is estrogen-related receptor alpha (ERRalpha) with PGC-1alpha coactivator, human. Kind of assay: qHTS assay to identify small molecule antagonists of the estrogen related receptor signaling pathway with the pleiotropic PPARgamma coactivator (PGC) (AID 1224821; calls by dose curve;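 note: lower luminescence signal means antagonism of PGC/ERR signalling; nearly all actives have a fitted effect of over 50% in size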). The settings on record: ERR/PGC reporter cell line, luciferase, antagonist mode; series mostly up to 46.1 µM. The method, boiled down: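 Luminescence from One-Glo luciferase reagent (30 min, room temperature) measured after 18 h compound treatment at 37 °C. Cells carry the PGC/ERR reporter and were seeded 6 h prior to dosing.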

The nature of assay [10]: qHTS assay to identify small molecule antagonists of the estrogen related receptor signaling pathway with the pleiotropic PPARgamma coactivator (PGC) cell viability counter screen (AID 1224822). The settings on record: ERR/PGC reporter cell line viability counter screen; series mostly up to 46.1 µM. Summed up:
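17.5 h compound treatment of PGC/ERR cells at 37 C; readout CellTiter-Fluor fluorescence; run alongside the PGC/ERR antagonist screen to flag cytotoxic compounds.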

Values joined by “and” are separate entries in the source; they are usually repeats but may differ in a detail not shown here. Equal entries are not always repeated. Results filed as inconclusive are left out. Some compounds were tested as several samples or in several runs, with calls that do not always agree. Active and inactive are the calls of the source. Unless noted, calls come from the whole dose curve; as a rule, active = well fitted curve in the direction sought with a large enough effect in the repeat runs; inconclusive = weak or mixed curves; inactive = no such curve, though single readings can be large; an effect the other way counts as inactive or inconclusive.
% is set by controls: 0 for no effect and ±100 for the full control effect.

Sequence of Retinoic acid receptor RXR-alpha (Homo sapiens) (P19793 whole entry, looked up): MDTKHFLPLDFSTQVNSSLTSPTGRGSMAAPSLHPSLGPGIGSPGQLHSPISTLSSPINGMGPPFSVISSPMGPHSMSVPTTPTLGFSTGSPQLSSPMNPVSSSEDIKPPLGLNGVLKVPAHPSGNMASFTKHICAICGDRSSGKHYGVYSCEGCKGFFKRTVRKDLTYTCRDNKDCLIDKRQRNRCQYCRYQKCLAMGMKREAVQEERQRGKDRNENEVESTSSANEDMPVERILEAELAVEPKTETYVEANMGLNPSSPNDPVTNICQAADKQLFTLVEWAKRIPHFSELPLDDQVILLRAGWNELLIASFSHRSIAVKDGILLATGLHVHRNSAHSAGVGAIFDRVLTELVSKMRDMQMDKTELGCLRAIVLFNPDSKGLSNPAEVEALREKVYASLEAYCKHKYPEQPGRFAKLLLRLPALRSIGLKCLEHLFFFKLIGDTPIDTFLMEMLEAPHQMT

Regarding `CCN(CC)C1CCCCC1`, the Potency result in assay [1], in assay [2], in assay [3] and in assay [4] was “inactive” each time.

Regarding `C[C@H](CN1CCOCC1)C(C(=O)N1CCCC1)(c1ccccc1)c1ccccc1`, the Potency result in assay [1], in [2], in assay [3] and in assay [4] was “inactive” each time.

In the case of `O=C(O)c1c(Cl)ccc2cc(Cl)cnc12`, the Potency result in [1], in [2], in assay [3] and in assay [4] was “inactive” in each case.

As for `COP(=O)(O)OC`, the Potency result in assay [1], in assay [2], in assay [3] and in assay [4] was “inactive” in each case.

For the compound `CCN(CCO)CCn1c(Cc2ccccc2)nc2c1c(=O)n(C)c(=O)n2C`, the Potency entry in [1], in assay [2], in assay [3] and in [4] was “inactive” in each case.

With `CCC1(c2ccccc2)C(=O)N(COC)C(=O)N(COC)C1=O`, the Potency entry in [1], in assay [2], in assay [3] and in assay [4] was “inactive” throughout.

For the compound `Nc1c(Cl)c(F)nc(OCC(=O)O)c1Cl`, the Potency entry in [1], in assay [2], in assay [3] and in [4] was “inactive” throughout.

Consider `C=CC1(C)OC(=O)N(c2cc(Cl)cc(Cl)c2)C1=O` (stereo not drawn), for which, in [2], the Potency was 34.5 µM (active) and inactive. Also, in assay [3], the Potency result was “inactive”.

Regarding `CCC(C)C(C)(COC(N)=O)COC(N)=O` (stereo not drawn), the Potency result in assay [1], in assay [2], in [3] and in assay [4] was “inactive” each time.

On to `BrCc1ccc(Br)cc1`, for which the Potency result in assay [1], in [2], in [3] and in assay [4] was “inactive” each time.

With `CC(C)(C)NC[C@H](O)c1ccc(O)cc1Cl`, the Potency result in assay [1], in assay [2], in assay [3] and in [4] was “inactive” throughout.

As for `O=[N+]([O-])CCO`, the Potency result in assay [1], in [2], in assay [3] and in [4] was “inactive” in each case.

For `Clc1nc(Cl)nc(Nc2ccccc2Cl)n1`, the Potency entry in assay [1], in assay [2], in assay [3] and in assay [4] was “inactive” in each case.

Turning to `CCCC[N+](=O)[O-]`, the Potency entry in assay [1], in assay [2], in assay [3] and in assay [4] was “inactive” in each case.

On to `C=C(Cl)CSC(=S)N(CC)CC`, for which the Potency result in assay [2], in assay [3], in assay [5] and in [4] was “inactive” each time.

As for `O=C1CCCCC1Cl` (stereo not drawn), the Potency result in assay [2], in assay [3] and in assay [4] was “inactive” each time.

In the case of `C[C@H](N)C(=O)c1ccccc1`, the Potency entry in assay [2], in [3] and in assay [4] was “inactive” in each case.

On to `CNC(=O)O/N=C(/CSC)C(C)(C)C`, for which the Potency entry in assay [2], in assay [3], in [5] and in assay [4] was “inactive” each time.

Take `COc1ccccc1OC`: the Potency result in [2], in assay [3], in assay [5] and in assay [4] was “inactive” each time.

For the compound `CCN(CCO)CCO`, the Potency result in assay [2], in [3] and in [4] was “inactive” throughout.

Take `ClCOCCl`: the Potency entry in assay [2], in assay [3] and in assay [4] was “inactive” throughout.

On to `CC(C)(C)c1cc(O)ccc1O`, for which the Potency in assay [2] was 21.9 µM (active) and 24.5 µM (active). Besides, in assay [4], the Potency result is “inactive”.

Consider `CCC(=O)c1ccc(Cl)cc1`, for which the Potency entry in [2], in [3], in assay [5] and in assay [4] was “inactive” in each case.

On to `CN(C)C(=O)Oc1cc(OC(=O)N(C)C)cc(C(O)CNC(C)(C)C)c1` (stereo not drawn), for which the Potency entry in [2], in assay [3], in assay [5] and in assay [4] was “inactive” throughout.

On to `CCCCCCCCSC(=O)Oc1cc(Cl)nnc1-c1ccccc1`, for which the Potency entry in assay [2], in [3], in assay [5] and in assay [4] was “inactive” each time.

`Clc1ccc(C(Cl)(Cl)Cl)cn1`: the Potency result in assay [2], in assay [3], in assay [5] and in assay [4] was “inactive” throughout.

In the case of `CNC(=O)Oc1ccccc1C(C)C`, the Potency result in assay [2], in [3], in [5] and in assay [4] was “inactive” in each case.

`CC(C)C(C)(N)C#N` (stereo not drawn): the Potency entry in assay [2], in [3], in assay [5] and in assay [4] was “inactive” throughout.

On to `CCCCCCCCBr`, for which the Potency entry in assay [2], in [3] and in [4] was “inactive” each time.

Regarding `CCCN1CCC[C@@H]2Cc3nc(N)ncc3C[C@H]21`, the Potency entry in [2], in assay [3] and in [5] was “inactive” each time. Also, the outcome in assay [6], in assay [7], in assay [8], in [9] and in assay [10] was inactive.

Regarding `C/C=C/CC#N`, the Potency result in [2], in [3], in [5] and in assay [4] was “inactive” throughout.

With `Brc1c(Br)c(Br)c(Br)c(Br)c1Br`, the activity change, negative = cytotoxicity in assay [2] was 7.53% [at 6.97 µM] (inactive); in [3], -4.22% [at 8.39 µM] (inactive). In addition, in assay [5], the activity, negative = inhibition was -18.1% [at 8.39 µM] (inactive). The activation in [4] was -2.33% [at 8.36 µM] (inactive).

On to `OP(O)c1ccccc1`, for which the Potency result in assay [2], in [3], in assay [5] and in assay [4] was “inactive” each time.

For the compound `CCCOC(=O)Cc1ccc(OCC(=O)N(CC)CC)c(OC)c1`, the Potency result in [2], in assay [3], in assay [5] and in assay [4] was “inactive” throughout.

In the case of `CC(=O)CN(CC(C)=O)N=O`, the Potency result in assay [2], in [3], in assay [5] and in assay [4] was “inactive” throughout.

As for `CC1N=C(N)OC1c1ccccc1` (stereo not drawn), the Potency result in [2], in [3], in [5] and in assay [4] was “inactive” each time.

As to `CCC(C(N)=O)N1CCCC1=O` (stereo not drawn), the Potency entry in assay [2], in assay [3], in assay [5] and in assay [4] was “inactive” in each case.

For `O=C(O)CBr`, the Potency result in assay [2], in assay [3], in assay [5] and in assay [4] was “inactive” each time.

On to `CCCOc1nn(C(=O)NS(=O)(=O)c2ccccc2C(=O)OC)c(=O)n1C`, for which the Potency entry in assay [2], in assay [3] and in [4] was “inactive” throughout.

As to `C=CC(=O)OCCN(C)C`, the Potency entry in [2], in assay [3], in assay [5] and in assay [4] was “inactive” in each case.

As to `O=CCCl`, the Potency entry in [2], in assay [3], in [5] and in assay [4] was “inactive” in each case.

`CCOC(=O)CC(SP(=S)(OC)OC)C(=O)OCC` (stereo not drawn): the Potency result in [2] and in assay [3] was “inactive” in each case. Further, the compound was classed as inactive in assay [6].

`COC(=O)c1ccccc1CS(=O)(=O)NC(=O)Nc1nc(OC)cc(OC)n1`: the Potency entry in [2], in [3], in [5] and in [4] was “inactive” throughout.

As to `O=C(NC(O)C(Cl)(Cl)Cl)NC(O)C(Cl)(Cl)Cl` (stereo not drawn), the Potency result in [2], in [3] and in assay [4] was “inactive” in each case.

As to `N=C(N)[Se]`, the Potency result in assay [2], in [3] and in assay [4] was “inactive” in each case.

As to `C1CN2CCC1CC2`, the Potency result in [2], in assay [3], in assay [5] and in assay [4] was “inactive” in each case.

With `Cc1cc(OC(=O)N(C)C)nn1C(=O)N(C)C`, the Potency result in [2], in [3], in [5] and in assay [4] was “inactive” in each case.

For the compound `C=C(C)[C@H]1CN[C@H](C(=O)O)[C@H]1CC(=O)O`, the Potency result in assay [2], in assay [3], in [5] and in assay [4] was “inactive” each time. In addition, the call in [6] and in [10] was inactive.

Regarding `CNC(=O)NC(O)C(Cl)(Cl)Cl` (stereo not drawn), the Potency entry in [2], in assay [3], in assay [5] and in [4] was “inactive” in each case.

Take `O=C(O)C(Br)(Br)Br`: the Potency result in assay [2], in assay [3], in [5] and in assay [4] was “inactive” each time.
